The source made the active and inactive calls.
Columns and labels:
Albumin (Bos taurus) = Albumin (Bos taurus) (UniProt P02769); test: compounds binding labelled BSA control protein – biochemical, small-molecule microarray, Alexa647 label, 635/667 nm fluorescence, artefact control for SMM control protein annotation, profiling panel (AID 1118); conditions: BSA-A647 binding, fluorescence 635 nm, higher = more signal;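 further: score merges 667 nm emission intensity and signal-to-noise per printed compound spot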
Sequence of Albumin (Bos taurus) (P02769 whole entry, looked up): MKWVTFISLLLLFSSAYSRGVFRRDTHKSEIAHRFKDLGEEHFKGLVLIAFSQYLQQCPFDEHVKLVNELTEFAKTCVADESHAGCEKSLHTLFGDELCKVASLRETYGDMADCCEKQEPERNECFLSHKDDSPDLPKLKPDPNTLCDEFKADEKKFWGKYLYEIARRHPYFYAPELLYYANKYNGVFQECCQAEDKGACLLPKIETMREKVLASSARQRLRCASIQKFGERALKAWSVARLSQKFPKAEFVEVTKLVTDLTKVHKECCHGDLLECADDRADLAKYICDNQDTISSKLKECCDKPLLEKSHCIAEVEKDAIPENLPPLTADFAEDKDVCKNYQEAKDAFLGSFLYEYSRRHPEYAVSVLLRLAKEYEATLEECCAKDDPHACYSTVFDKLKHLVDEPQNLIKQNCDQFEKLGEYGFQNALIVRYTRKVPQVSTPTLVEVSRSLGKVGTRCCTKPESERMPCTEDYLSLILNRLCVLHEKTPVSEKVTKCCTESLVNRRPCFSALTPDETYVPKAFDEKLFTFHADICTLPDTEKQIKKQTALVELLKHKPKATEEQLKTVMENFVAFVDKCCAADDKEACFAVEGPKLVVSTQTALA

[1] = probe aXIP binding to arrayed compounds – biochemical, NeuroSMM set, 635/667 nm fluorescence, primary screen (AID 1119); conditions: small-molecule microarray, higher = more signal, called active from +8 up or from −8 down;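 further: probe is the protein aXip251-270 applied at 1 µg/mL to compound-printed slides; binding of probe to printed compounds measured as 667 nm fluorescence plus signal to noise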
[2] = probe aNOTCH3 binding on compound microarray – biochemical, small-molecule microarray, 635/667 nm fluorescence, primary screen (AID 1120); conditions: higher = more signal;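 further: probe is a biotin-tagged antibody raised against NOTCH3 rather than NOTCH3 protein; score merges spot fluorescence near 667 nm with spot signal to noise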
[3] = probe aNOTCH2 binding on compound microarray – biochemical, small-molecule microarray, 635/667 nm fluorescence, primary screen (AID 1121); conditions: higher = more signal;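 further: score merges feature fluorescence read at 667 nm with its signal to noise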
[4] = biological target: Carbonic anhydrase 2 (Homo sapiens) (UniProt P00918); test: compounds binding carbonic anhydrase 2 – biochemical, small-molecule microarray, Alexa647-labelled CAII, profiling panel (AID 1122); conditions: CAII-A647 binding fluorescence, higher = more signal
[5] = COS7 lysate on small-molecule microarray, probe aHis, 635 nm (AID 1123); conditions: COS7 cell lysate, fluorescence, higher = more signal;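 further: z-score combines 667nm fluorescence intensity with signal-to-noise per printed compound spot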
[6] = probe aLAP1 signal on lysate-treated microarray – cell lysate, small-molecule microarray, COS7 lysate, primary screen (AID 1124); conditions: probe aLAP1, fluorescence, higher = more signal;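 further: lysate comes from COS7 cells expressing LAP1 and is applied at 0.3 µg/mL; score merges spot fluorescence near 667 nm with signal-to-noise over triplicate slides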
Sam68 (KHDRBS1) = test: compounds binding KHDRBS1 protein – biochemical, small-molecule microarray, 635 nm fluorescence, primary screen (AID 1125); conditions: higher = more signal;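 further: score merges 667 nm channel intensity with signal to noise over triplicate slides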
[7] = test system: Chordin-like protein 2 (CHRDL2); test: compounds binding chordin-like 2 – biochemical, small-molecule microarray, 635 nm fluorescence, primary screen (AID 1126); conditions: fluorescence 635 nm, higher = more signal;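 further: printed compound slides probed with Chrdl2 protein at 4 µg/mL for 1 h at 4 C; score merges 667 nm emission intensity with signal to noise over three replicate slides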
[8] = biological target: Concanavalin-A (Canavalia ensiformis) (UniProt P02866); test: compounds binding concanavalin A lectin – biochemical, small-molecule microarray, Alexa647 label, 635 nm, artefact control for SMM control protein annotation, primary screen (AID 1127); conditions: ConA-A647 binding fluorescence, higher = more signal;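 further: z combines 667 nm emission intensity with signal-to-noise across three replicate slides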
Sequence of Concanavalin-A (Canavalia ensiformis) (P02866 whole entry, looked up): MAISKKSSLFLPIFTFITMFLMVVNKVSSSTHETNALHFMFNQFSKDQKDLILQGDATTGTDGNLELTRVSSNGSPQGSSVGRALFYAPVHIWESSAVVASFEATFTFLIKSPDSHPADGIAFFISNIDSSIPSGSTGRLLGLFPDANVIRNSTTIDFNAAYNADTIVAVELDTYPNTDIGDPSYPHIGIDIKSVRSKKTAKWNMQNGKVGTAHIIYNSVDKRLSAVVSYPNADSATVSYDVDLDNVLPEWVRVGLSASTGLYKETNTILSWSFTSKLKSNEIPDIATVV

[9] = compounds binding Alexa647 anti-His antibody – biochemical, small-molecule microarray, 635 nm fluorescence, artefact control for SMM control protein annotation, primary screen (AID 1128); conditions: higher = more signal;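 further: score merges feature fluorescence with signal-to-noise for each printed compound spot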
[10] = test system: Human papillomavirus type 1a E7 protein (residues 1-88); test: HPV1a E7 small-molecule binders, primary screen, biochemical, small-molecule microarray, residues 1-88, 635 nm (AID 1129); conditions: small-molecule microarray binding, fluorescence 635 nm; higher = more signal
[11] = biological target: Focal adhesion kinase 1 (Homo sapiens) (UniProt Q05397); test: PTK2 protein binding on printed compound slides – biochemical, small-molecule microarray, 635/667 nm fluorescence, BSA, DTT, primary screen (AID 1130); conditions: 635 nm fluorescence, higher = more signal;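 further: composite of spot emission at 667 nm and signal to noise over triplicate slides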
Sequence of Focal adhesion kinase 1 (Homo sapiens) (Q05397 whole entry, looked up): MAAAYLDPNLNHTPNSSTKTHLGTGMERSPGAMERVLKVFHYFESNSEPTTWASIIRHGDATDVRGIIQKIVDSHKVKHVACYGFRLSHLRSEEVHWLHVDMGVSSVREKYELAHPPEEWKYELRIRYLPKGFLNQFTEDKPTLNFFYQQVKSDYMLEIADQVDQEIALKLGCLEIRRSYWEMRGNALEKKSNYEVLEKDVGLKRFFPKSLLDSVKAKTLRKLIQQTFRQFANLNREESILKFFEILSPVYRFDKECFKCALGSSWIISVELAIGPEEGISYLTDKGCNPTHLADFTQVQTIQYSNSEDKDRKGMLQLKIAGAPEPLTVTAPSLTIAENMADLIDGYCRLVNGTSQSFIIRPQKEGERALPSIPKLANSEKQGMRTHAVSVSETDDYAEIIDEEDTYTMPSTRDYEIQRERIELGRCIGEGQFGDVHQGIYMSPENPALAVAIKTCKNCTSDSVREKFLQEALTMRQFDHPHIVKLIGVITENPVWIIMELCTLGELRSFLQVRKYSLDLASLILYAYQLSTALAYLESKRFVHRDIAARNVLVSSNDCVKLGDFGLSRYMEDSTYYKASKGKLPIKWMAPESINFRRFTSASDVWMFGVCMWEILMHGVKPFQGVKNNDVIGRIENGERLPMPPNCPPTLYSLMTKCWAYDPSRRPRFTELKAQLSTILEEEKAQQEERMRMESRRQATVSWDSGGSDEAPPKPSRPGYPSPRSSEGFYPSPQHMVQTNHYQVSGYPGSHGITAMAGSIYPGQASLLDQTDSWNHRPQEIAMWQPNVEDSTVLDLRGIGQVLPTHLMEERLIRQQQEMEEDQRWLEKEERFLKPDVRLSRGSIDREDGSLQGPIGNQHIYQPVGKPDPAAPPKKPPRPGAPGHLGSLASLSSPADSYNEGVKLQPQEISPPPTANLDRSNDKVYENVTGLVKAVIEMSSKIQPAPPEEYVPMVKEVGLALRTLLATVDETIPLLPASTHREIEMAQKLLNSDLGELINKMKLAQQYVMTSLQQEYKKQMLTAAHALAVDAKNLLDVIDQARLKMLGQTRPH

[12] = test system: Fibrinogen (Alexa647-labelled); test: Alexa647-fibrinogen binding to printed small molecules – biochemical, small-molecule microarray, 635/667 nm fluorescence, artefact control for SMM control-protein annotation, profiling panel (AID 1131); conditions: fibrinogen-A647 binding fluorescence, higher = more signal;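 further: z-score merges 667 nm fluorescence with per-spot signal-to-noise over triplicate slides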
[13] = biological target: Follistatin (Homo sapiens) (UniProt P19883); test: FST protein binding to printed compounds – biochemical, small-molecule microarray, 635/667 nm fluorescence, primary screen (AID 1132); conditions: 635 nm fluorescence, higher = more signal
Sequence of Follistatin (Homo sapiens) (P19883 whole entry, looked up): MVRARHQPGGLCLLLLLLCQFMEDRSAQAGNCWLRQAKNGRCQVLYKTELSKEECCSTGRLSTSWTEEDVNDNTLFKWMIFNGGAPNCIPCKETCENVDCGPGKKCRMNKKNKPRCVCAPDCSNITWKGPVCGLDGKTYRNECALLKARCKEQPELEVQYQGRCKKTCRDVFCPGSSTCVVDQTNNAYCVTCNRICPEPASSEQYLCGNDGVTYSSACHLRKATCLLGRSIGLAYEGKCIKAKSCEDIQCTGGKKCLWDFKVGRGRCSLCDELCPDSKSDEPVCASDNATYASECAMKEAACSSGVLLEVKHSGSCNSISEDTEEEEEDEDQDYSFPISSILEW

[14] = biological target: Fibroblast growth factor 2 (Homo sapiens) (UniProt P09038); test: basic fibroblast growth factor binding to printed compounds – biochemical, small-molecule microarray, 635/667 nm fluorescence, primary screen (AID 1133); conditions: FGF2, fluorescence 635/667, higher = more signal
Sequence of Fibroblast growth factor 2 (Homo sapiens) (P09038 whole entry, looked up): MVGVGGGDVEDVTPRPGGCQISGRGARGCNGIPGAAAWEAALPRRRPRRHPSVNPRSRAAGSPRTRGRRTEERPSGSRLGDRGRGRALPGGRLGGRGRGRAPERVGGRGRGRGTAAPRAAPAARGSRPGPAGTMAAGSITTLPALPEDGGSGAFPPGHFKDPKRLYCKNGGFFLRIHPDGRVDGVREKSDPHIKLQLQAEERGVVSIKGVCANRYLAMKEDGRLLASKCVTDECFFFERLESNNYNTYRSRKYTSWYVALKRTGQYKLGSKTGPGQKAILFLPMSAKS

[15] = JC-1 mitochondrial potential readout, lung cancer cells – cell-based, A549, JC-1 fluorescence, basal, 24 h, 100 nL, profiling panel (AID 1138); conditions: higher = more signal;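 further: A549 lung adenocarcinoma cells under basal conditions with no added stimulus; test concentration not given here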
Lefty1 = Lefty1 protein binding to printed compounds – biochemical, small-molecule microarray, 635/667 nm fluorescence, primary screen (AID 1139); conditions: fluorescence 635/667, higher = more signal
[16] = test system: wheat germ agglutinin (Triticum aestivum), Alexa647-labelled; test: Alexa647-WGA lectin binding to printed small molecules – biochemical, small-molecule microarray, 635/667 nm fluorescence, artefact control for SMM control-protein annotation, profiling panel (AID 1140); conditions: WGA-A647 binding, 635 nm fluorescence, higher = more signal;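 further: score merges 667 nm feature emission with signal to noise over triplicate slides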
[17] = biological target: Luciferin 4-monooxygenase (Photinus pyralis) (UniProt P08659); test: inhibition of purified Photinus pyralis luciferase – biochemical, luminescence, purified enzyme, 2006 set, primary screen (AID 1141); conditions: purified firefly luciferase, SteadyGlo luminescence, 30 min; higher = more signal, called active from +8 up or from −8 down;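 further: cell-free assay with purified firefly luciferase at 100 ng per well in PBS; test concentration not given here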
Sequence of Luciferin 4-monooxygenase (Photinus pyralis) (P08659 whole entry, looked up): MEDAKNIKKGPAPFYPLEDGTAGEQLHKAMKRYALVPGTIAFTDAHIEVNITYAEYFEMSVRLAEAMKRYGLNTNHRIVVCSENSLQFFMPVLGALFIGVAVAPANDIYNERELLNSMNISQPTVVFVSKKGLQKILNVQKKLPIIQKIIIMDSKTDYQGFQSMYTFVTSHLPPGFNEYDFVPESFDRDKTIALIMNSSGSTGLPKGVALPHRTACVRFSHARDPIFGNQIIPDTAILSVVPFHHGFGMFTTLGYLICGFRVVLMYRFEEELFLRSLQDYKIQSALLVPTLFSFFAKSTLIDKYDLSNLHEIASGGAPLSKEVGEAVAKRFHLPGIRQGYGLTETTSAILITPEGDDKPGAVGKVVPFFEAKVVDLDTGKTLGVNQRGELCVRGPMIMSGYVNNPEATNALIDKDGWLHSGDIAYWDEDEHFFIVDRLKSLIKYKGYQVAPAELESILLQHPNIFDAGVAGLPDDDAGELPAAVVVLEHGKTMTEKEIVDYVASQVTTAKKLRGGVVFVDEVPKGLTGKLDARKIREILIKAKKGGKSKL

SMILES	composite z-score (Albumin (Bos taurus))	composite Z-score [1]	composite z-score [2]	composite z-score [3]	composite z-score [4]	composite z-score [5]	composite z-score [6]	composite z-score (Sam68 (KHDRBS1))	composite z-score [7]	composite z-score [8]	composite z-score [9]	composite z-score [10]	composite z-score [11]	composite z-score [12]	composite z-score [13]	composite z-score [14]	z-score [15]	composite z-score (Lefty1)	composite z-score [16]	z-score [17]
CCS[C@H]1[C@@H](C(=O)O)[C@H](c2ccc(C)cc2)N(S(=O)(=O)c2ccc(C)cc2)[C@@H]1CC	0.804	-0.0164 (inactive)	0.372	0.0431	0.519	1.77	0.5	1.32	-0.467	0.615	1.12	1.24	0.353	0.715	0.714	-0.0028	-0.223	-0.0097	0.652	1.16 (inactive)
C=C(/C(=C/C[C@H](OC(C)=O)c1ccccc1OCCO)c1cnc2ccccc2c1)C(C)C	0.0816	-0.323 (inactive)	0.16	-0.102	0.722	0.202	-0.0507	0.461	0.384	0.922	-0.577	0.0336	0.119	-0.498	1.3	0.58	1.12	0.505	1.07	-1.14 (inactive)
C=CCOC(=O)[C@H]1[C@@H]2C(=O)O[C@@H](c3ccccc3)[C@@H](c3ccccc3)N2[C@@H](c2ccc(OCCOC(=O)[C@H]3C[C@H]4C(=O)N[C@@H](CCCCN(C)C)C(=O)N4[C@H]3c3ccc(O)cc3)cc2)[C@]12C(=O)Nc1ccc(I)cc12	0.412	0.432 (inactive)	0.282	-0.0028	0.493	1.45	0.651	1.31	1.18	1.15	2.49	1.23	0.739	0.991	1.34	1.64	-0.665	1.59	0.784	0.69 (inactive)
C=C[C@H](CO[Si](CC)(CC)CC)N(Cc1ccc(OC(C)=O)c(OC)c1)S(=O)(=O)c1ccc(Br)cc1	0.848	0.646 (inactive)	0.295	0.0727	0.56	1.33	0.897	1.29	1.31	1.13	2.48	1.08	1.76	0.967	1.28	0.913	-0.202	0.237	0.713	0.0578 (inactive)
C=CC[C@]1(C(=O)NCCCOC)N=C(c2ccc(OCCCO)cc2)O[C@H]1c1ccccc1CN=[N+]=[N-]	0.782	0.571 (inactive)	0.119	-0.0013	0.748	2.59	0.298	1.14	-0.257	0.983	2.44	1.23	0.932	1	1.14	0.564	2.04	-0.0763	0.934	-0.529 (inactive)
C=CC[C@]1(C(=O)NCc2ccccc2)N=C(c2ccc(OCCCO)cc2)O[C@H]1c1ccccc1N=[N+]=[N-]	0.897	1.39 (inactive)	0.174	0.12	0.625	2.68	0.727	1.34	-0.567	1.09	2.39	1.22	0.618	0.971	1.23	-0.26	0.34	0.194	1.23	-8.88 (active)
C=C(C(=O)CC[C@@H](OC(=O)c1cccnc1)c1ccccc1OCCO)C(C)C	0.116	0.59 (inactive)	0.0909	-0.092	0.638	0.206	1.51	0.489	0.411	-0.67	-0.242	0.131	-0.0995	0.0673	0.719	0.647	-0.102	1.23	0.486	-0.484 (inactive)
COC(=O)[C@@]1(CCS(=O)(=O)c2ccccc2)N=C(c2ccc(OCCCO)cc2)O[C@H]1c1ccccc1CN=[N+]=[N-]	-0.307	0.559 (inactive)	0.0807	0.0657	0.691	2.4	0.372	1.34	-0.149	1.08	2.29	1.19	1.46	0.755	1.31	0.55	-0.229	0.279	1.01	-0.282 (inactive)
CCOC(=O)C[C@H]1[C@H](OC(=O)c2ccc(C(=O)c3ccccc3)cc2)[C@@H](NC(=O)c2ccccc2)c2cc(OCCCO)ccc2N1C(=O)Cc1ccc(OC)cc1	0.346	0.713 (inactive)	0.0242	-0.0624	0.0172	0.445	-0.171	0.226	0.0542	0.163	-0.239	-0.158	0.0147	0.204	0.0257	-0.358	2.33	0.545	-0.0653	-0.863 (inactive)
COc1ccc(C(O)C2C=CC3C(=O)N(Cc4ccccc4)C(=O)C3N2n2cnnc2)cc1OCc1ccccc1 (stereo not given)	0.799	-1.19 (inactive)	0.0493	-0.152	0.771	1.5	-0.276	0.953	-0.34	0.681	-0.259	0.48	1.23	0.303	0.319	-0.385	-1.03	0.341	0.194	1.77 (inactive)
[N-]=[N+]=Nc1ccccc1[C@@H]1OC(c2ccc(OCCCO)cc2)=N[C@]1(CCS(=O)(=O)c1ccccc1)C(N)=O	0.935	0.185 (inactive)	0.308	0.125	0.438	2.02	1.66	1.29	-0.227	1.16	0.712	1.23	0.203	1.02	1.28	0.423	-0.995	-0.411	0.881	-13.5 (active)
O=C1[C@@]23C=C(Br)[C@H](C[C@@H]2CCOC3)[C@@]12CO2	-0.169	-0.775 (inactive)	0.146	-0.162	-0.0433	-0.128	0.522	0.166	0.518	0.311	0.477	0.235	-0.176	0.332	0.327	0.469	1.23	0.406	0.128	-0.54 (inactive)
CC(C)OC(=O)C=C1C[C@@H](c2ccccn2)O[C@@H](c2ccccn2)O1	-0.47	0.92 (inactive)	0.0942	-0.12	0.775	0.407	1.32	0.216	1.49	-0.333	0.772	-0.0007	-0.19	0.0108	1.34	0.935	0.0752	1.53	0.372	0.633 (inactive)
CCCc1cc2c(n1Cc1cc(F)cc(F)c1)C(C)C1CN(C(=O)c3ccccc3)C(C)(C(=O)OC)C21 (stereo not given)	1	0.723 (inactive)	0.272	0.341	0.633	3.26	1.07	1.22	-0.255	1.11	2.15	1.24	2.09	0.982	0.542	-0.48	1.24	-0.311	1.01	-1.15 (inactive)
C=CCC(OC(C)=O)[C@@H]1[C@@H](N(Cc2cccc3ccccc23)C(=O)c2ccc(-c3ccccc3)cc2)c2cc(OCCCO)ccc2N1C(=O)c1ccc2ccccc2c1 (stereo not given in full)	0.416	-0.732 (inactive)	0.116	-0.0533	0.16	0.735	0.169	0.721	-0.0354	-0.0377	-0.165	0.233	0.299	0.66	0.906	-0.0101	0.0927	0.389	0.0002	0.797 (inactive)
CCC[C@@H]1C[C@@]1(CCC)[C@@H](NC(=O)c1ccccc1)c1cccc(Cl)c1	0.941	0.432 (inactive)	1.38	0.808	0.326	2.63	0.245	1.33	0.0667	0.954	1.52	1.17	0.535	0.596	0.219	-0.331	0.349	-0.544	1.11	0.841 (inactive)
C[N+](C)(C)CCCCCCNC(=O)[C@@H]1C[C@@H]2C(=O)N[C@@H](Cc3ccccc3)C(=O)N2[C@@H]1c1cccc(OCCO)c1	0.358	0.6 (inactive)	0.0628	-0.132	0.668	1.59	0.591	1.05	1.27	0.622	2.18	0.432	0.214	0.608	1.34	1.45	0.435	1	0.659	-0.205 (inactive)
CC1CC/C=C\[C@H]2OC34C=CCN(Cc5ccccc5)C(=O)[C@H]3N(CCCO)C(=O)[C@@H]4C2C(=O)O1 (stereo not given in full)	-0.0908	-0.422 (inactive)	-0.437	-0.155	0.861	-0.0465	1.25	-0.649	-0.933	-0.841	0.522	-0.67	-0.364	0.623	-0.838	-0.536	-0.178	-0.215	-0.176	-0.483 (inactive)
OCCCC1=CC(c2cccs2)N(Cc2cc3c(cc2Br)OCO3)CC1 (stereo not given)	0.252	0.027 (inactive)	-0.0044	-0.147	0.509	0.713	0.242	0.242	-0.0561	0.795	0.992	0.213	0.585	0.772	0.333	0.076	1.39	0.433	0.929	-0.0407 (inactive)
